Experimental data reported in PubChem BioAssay (Tox21).
Inconclusive results are not listed. Where a call stands in place of a potency, no number is given. Unmarked numbers belong to inactive results. Active and inactive are the calls of the source. Unless noted, calls follow the shape of the full dose curve.

Assay: qHTS assay for small molecule agonists of the antioxidant response element (ARE) signaling pathway (AID 743202; active = well fitted activation curve with a large enough effect in the signal ratio in the repeat runs, not every such curve was filed as active; the % refers to the signal ratio; also: potency is read from the fitted curve at half-maximal effect)
Conditions: HepG2 ARE-bla reporter, beta-lactamase FRET, 16 h; series mostly up to 73.3 µM
Procedure, shortened: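 HepG2 ARE-bla cells; 16 h treatment at 37 C; FRET-based beta-lactamase fluorescence read after 2 h substrate incubation at room temperature.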

SMILES | Potency | activation
CC(=O)OCC(=O)[C@@]1(O)CC[C@H]2[C@@H]3CCC4=CC(=O)C=C[C@]4(C)[C@@]3(F)[C@@H](O)C[C@@]21C | inactive | 
CC1(C)C(=O)NC(=O)N1CO | inactive | 
O=C(OCCOCCOCCOC(=O)c1ccccc1)c1ccccc1 | inactive | 
NC(=O)c1ccccc1 | inactive | 
CC(COc1ccccc1)NC(C)C(O)c1ccc(O)cc1 (stereo not given) | inactive | 
C=CC(=O)NC(C)(C)C | inactive | 
CCCC1CCOC(C)S1 (stereo not given) | inactive | 
CCCCCCCCCCCCCCCCC(=O)O | inactive | 
CCCCCCCCS | inactive | 
C=C(C)C(=O)OCCCCCCCCCCOC(=O)C(=C)C | inactive | 
CCCCCCCCCCCCCCCCCCCl |  | -2.23% [at 8.36 µM]
CCCC(=O)OCc1ccccc1 | inactive | 
C[C@@H](O)[C@H]1C(=O)N2C(C(=O)O)=C(S[C@@H]3CN[C@H](CNS(N)(=O)=O)C3)[C@H](C)[C@H]12 | inactive | 
Nc1cccc2c(=O)[nH][nH]c(=O)c12 | inactive | 
CCCc1ccc(OC)cc1 | inactive | 
COC(=O)c1cc(Cl)ccc1[N+](=O)[O-] | inactive | 
OCCOc1cccc(OCCO)c1 | inactive | 

SMILES | Potency | activation
O=C(O)c1ccc2cc(O)ccc2c1 | inactive | 
C=CC(=O)OCCCCCCCCCC | inactive | 
CCCOC(C)=O | inactive | 
CCOC(OCC)OCC | inactive | 
C[Si](C)(C)O[Si](C)(C)O[Si](C)(C)C | inactive | 
CCCCCCCCCCCC(=O)OCC | inactive | 
CC(C)Cc1nccs1 | inactive | 
O=C(c1ccc(Cl)cc1)c1ccc(Cl)cc1 | inactive | 
CCCCCCCCCCCCN1CCOCC1 | inactive | 
O=Cc1ccc([N+](=O)[O-])cc1 | inactive | 
CC1=C(C)C(=O)C(CCCCC#CCCCC#CCO)=C(C)C1=O | 23.7 µM (active) | 
O=C1OC(=O)C2CC=CCC12 (stereo not given) | inactive | 
N#Cc1ccc(CC(=O)c2cccc(C(F)(F)F)c2)cc1 | inactive | 
N#C[C@@H]1CC(F)(F)CN1C(=O)CNC1CC2CCC(C1)N2c1ncccn1 (stereo not given in full) | inactive | 
O=[N+]([O-])c1cccc(I)c1 | inactive | 
OCCCO | inactive | 

Assay: qHTS assay for small molecule agonists of the antioxidant response element (ARE) signaling pathway - cell viability counter screen (AID 743203); also: nearly all actives have a fitted effect of over 55% in size
Conditions: ARE-bla HepG2 viability, CellTiter-Glo luminescence, 16 h; series mostly up to 73.3 µM
Procedure, shortened: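 Measured in the same wells as the beta-lactamase ARE reporter, this read-out is CellTiter-Glo luminescence from HepG2 ARE-bla cells given compounds for 16 hrs.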

SMILES | Potency | viability change, negative = cytotoxic
CC1(C)C(=O)NC(=O)N1CO | inactive | 
O=C(OCCOCCOCCOC(=O)c1ccccc1)c1ccccc1 | inactive | 
NC(=O)c1ccccc1 | inactive | 
CC(COc1ccccc1)NC(C)C(O)c1ccc(O)cc1 (stereo not given) | inactive | 
O=[N+]([O-])c1ccc(Cl)cc1Cl | inactive | 
C=CC(=O)NC(C)(C)C | inactive | 
CCCC1CCOC(C)S1 (stereo not given) | inactive | 
CCCCCCCCS | inactive | 
C=C(C)C(=O)OCCCCCCCCCCOC(=O)C(=C)C | inactive | 
CCCCCCCCCCCCCCCCCCCl |  | 1.36% [at 8.36 µM]
CCCC(=O)OCc1ccccc1 | inactive | 
C[C@@H](O)[C@H]1C(=O)N2C(C(=O)O)=C(S[C@@H]3CN[C@H](CNS(N)(=O)=O)C3)[C@H](C)[C@H]12 | inactive | 
Nc1cccc2c(=O)[nH][nH]c(=O)c12 | inactive | 
CCCc1ccc(OC)cc1 | inactive | 
FC1(F)C(F)(F)C(F)(F)C2(F)C(F)(C1(F)F)C(F)(F)C(F)(F)C1(F)C(F)(F)C(F)(F)C(F)(F)C(F)(F)C12F (stereo not given) | inactive | 
O=C1CCCN1CCO | inactive | 

SMILES | Potency | viability change, negative = cytotoxic
COC(=O)c1cc(Cl)ccc1[N+](=O)[O-] | inactive | 
OCCOc1cccc(OCCO)c1 | inactive | 
O=C(O)c1ccc2cc(O)ccc2c1 | inactive | 
C=CC(=O)OCCCCCCCCCC | inactive | 
CCCOC(C)=O | inactive | 
CC(Cc1ccccc1)(NC(=O)CN)c1ccccc1 (stereo not given) | inactive | 
C[Si](C)(C)O[Si](C)(C)O[Si](C)(C)C | inactive | 
CC(C)Cc1nccs1 | inactive | 
O=C(c1ccc(Cl)cc1)c1ccc(Cl)cc1 | inactive | 
CCCCCCCCCCCCN1CCOCC1 | inactive | 
O=Cc1ccc([N+](=O)[O-])cc1 | inactive | 
CC1=C(C)C(=O)C(CCCCC#CCCCC#CCO)=C(C)C1=O | inactive | 
O=C1OC(=O)C2CC=CCC12 (stereo not given) | inactive | 
N#C[C@@H]1CC(F)(F)CN1C(=O)CNC1CC2CCC(C1)N2c1ncccn1 (stereo not given in full) | inactive | 
C=C[Si]1(C)O[Si](C)(C=C)O[Si](C)(C=C)O[Si](C)(C=C)O1 (stereo not given) | inactive | 
OCCCO | inactive | 
